# Source: the supplement of paper PMC8728848
# This excerpt belongs to a sample that is enriched for the strongest signals.
# Assays:
# Assay in all cases: glycan array binding signal (z-score within array); higher = stronger binding
# [1] = tested on: Fuc(a1-2)Gal(b1-3)GalNAc(a1-3)[Fuc(a1-2)]Gal(b1-4)GlcNAc; conditions: glycan notation: IUPAC condensed, linker removed
# In short: (§1)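 The Consortium for Functional Glycomics database supplied 3228 glycan arrays, of which those lacking an available protein sequence were dropped. The binding signal, a within-array Z-score, was averaged across arrays of the same protein sequence and across linkers. Negative scores can be read as non-binding.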
# [2] = tested on: Fuc(a1-2)Gal(b1-3)GlcNAc(b1-3)[Gal(b1-4)GlcNAc(b1-6)]Gal(b1-4)Glc; conditions: glycan notation: IUPAC condensed, linker removed
# In short: as §1
# [3] = tested on: Fuc(a1-2)Gal(b1-3)GalNAc(a1-3)[Fuc(a1-2)]Gal(b1-4)Glc; conditions: glycan notation: IUPAC condensed, linker removed
# In short: as §1
# [4] = tested on: Fuc(a1-2)Gal(b1-3)GalNAc(b1-3)Gal; conditions: glycan notation: IUPAC condensed, linker removed
# In short: as §1
# Fuc(a1-2)Gal(b1-3)GalNAc = conditions: glycan notation: IUPAC condensed, linker removed
# In short: as §1
# [5] = tested on: Fuc(a1-2)Gal(b1-3)GlcNAc(b1-3)Gal(b1-4)Glc; conditions: glycan notation: IUPAC condensed, linker removed
# In short: as §1
# [6] = tested on: Fuc(a1-2)Gal(b1-3)GalNAc(b1-3)Gal(a1-4)Gal(b1-4)Glc; conditions: glycan notation: IUPAC condensed, linker removed; mutation: R125K
# In short: as §1
# [7] = tested on: Fuc(a1-2)Gal(b1-3)GlcNAc(b1-2)Man(a1-3)[Fuc(a1-2)Gal(b1-3)GlcNAc(b1-2)Man(a1-6)]Man(b1-4)GlcNAc(b1-4)GlcNAc; conditions: glycan notation: IUPAC condensed, linker removed
# In short: as §1
# [8] = tested on: Fuc(a1-2)Gal(b1-3)[Fuc(a1-4)]GlcNAc(b1-2)Man(a1-3)[Fuc(a1-2)Gal(b1-3)[Fuc(a1-4)]GlcNAc(b1-2)Man(a1-3)]Man(b1-4)GlcNAc(b1-4)GlcNAc; conditions: glycan notation: IUPAC condensed, linker removed; mutation: R125K
# In short: as §1
# [9] = tested on: Fuc(a1-2)Gal(b1-4)Fuc(a1-3)]GlcNAc(b1-2)Man(a1-3)[Fuc(a1-2)Gal(b1-4)[Fuc(a1-3)]GlcNAc(b1-2)Man(a1-6)]Man(b1-4)GlcNAc(b1-4)GlcNAc; conditions: glycan notation: IUPAC condensed, linker removed; mutation: R125K
# In short: as §1
# [10] = tested on: Fuc(a1-2)Gal(b1-3)GalNAc(b1-3)Gal(b1-4)Glc; conditions: glycan notation: IUPAC condensed, linker removed
# In short: as §1
# [11] = tested on: Fuc(a1-2)Gal(b1-3)GalNAc(b1-4)[Neu5Ac(a2-3)]Gal(b1-4)Glc; conditions: glycan notation: IUPAC condensed, linker removed
# In short: as §1
# [12] = tested on: Fuc(a1-2)Gal(b1-3)[Fuc(a1-4)]GlcNAc(b1-2)Man(a1-6)[Fuc(a1-2)Gal(b1-3)[Fuc(a1-4)]GlcNAc(b1-2)Man(a1-3)]Man(b1-4)GlcNAc(b1-4)[Fuc(a1-6)]GlcNAc; conditions: glycan notation: IUPAC condensed, linker removed
# In short: as §1
# [13] = tested on: Fuc(a1-2)Gal(b1-3)[Fuc(a1-4)]GlcNAc; conditions: glycan notation: IUPAC condensed, linker removed
# In short: as §1
# [14] = tested on: Fuc(a1-2)Gal(b1-3)GlcNAc(b1-3)[Neu5Ac(a2-6)Gal(b1-4)GlcNAc(b1-6)]Gal(b1-4)Glc; conditions: glycan notation: IUPAC condensed, linker removed
# In short: as §1
# [15] = tested on: Fuc(a1-2)Gal(b1-3)[Fuc(a1-4)]GlcNAc(b1-3)[Gal(b1-4)GlcNAc(b1-6)]Gal(b1-4)Glc; conditions: glycan notation: IUPAC condensed, linker removed
# In short: as §1
# [16] = tested on: Fuc(a1-2)Gal(b1-4)GlcNAc(b1-2)Man(a1-3)[Fuc(a1-2)Gal(b1-4)GlcNAc(b1-2)Man(a1-6)]Man(b1-4)GlcNAc(b1-4)GlcNAc; conditions: glycan notation: IUPAC condensed, linker removed
# In short: as §1
# Fuc(a1-2)Gal(b1-3)GlcNAc = conditions: glycan notation: IUPAC condensed, linker removed
# In short: as §1
# [17] = tested on: Fuc(a1-2)Gal(b1-3)[Fuc(a1-4)]GlcNAc(b1-2)Man(a1-3)[Fuc(a1-2)Gal(b1-3)[Fuc(a1-4)]GlcNAc(b1-2)Man(a1-6)]Man(b1-4)GlcNAc(b1-4)GlcNAc; conditions: glycan notation: IUPAC condensed, linker removed
# In short: as §1
# Fuc(a1-2)Gal(b1-4)Glc6S = conditions: glycan notation: IUPAC condensed, linker removed
# In short: as §1
# CHI3L1 (Homo sapiens), P36222, sequence (P36222 whole entry): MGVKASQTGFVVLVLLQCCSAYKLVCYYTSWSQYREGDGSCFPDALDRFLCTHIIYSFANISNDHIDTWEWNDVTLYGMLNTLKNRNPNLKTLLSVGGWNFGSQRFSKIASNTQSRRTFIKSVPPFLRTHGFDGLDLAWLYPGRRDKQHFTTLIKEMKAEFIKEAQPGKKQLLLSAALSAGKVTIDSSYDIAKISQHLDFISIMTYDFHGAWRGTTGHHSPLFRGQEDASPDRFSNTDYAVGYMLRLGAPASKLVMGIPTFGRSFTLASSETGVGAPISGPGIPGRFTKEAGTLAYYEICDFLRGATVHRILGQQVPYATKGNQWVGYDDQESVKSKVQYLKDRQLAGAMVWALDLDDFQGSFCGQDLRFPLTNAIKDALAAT
# PILRa (Mus musculus), Q2YSF3, sequence (Q2YSF3 entry or part of it): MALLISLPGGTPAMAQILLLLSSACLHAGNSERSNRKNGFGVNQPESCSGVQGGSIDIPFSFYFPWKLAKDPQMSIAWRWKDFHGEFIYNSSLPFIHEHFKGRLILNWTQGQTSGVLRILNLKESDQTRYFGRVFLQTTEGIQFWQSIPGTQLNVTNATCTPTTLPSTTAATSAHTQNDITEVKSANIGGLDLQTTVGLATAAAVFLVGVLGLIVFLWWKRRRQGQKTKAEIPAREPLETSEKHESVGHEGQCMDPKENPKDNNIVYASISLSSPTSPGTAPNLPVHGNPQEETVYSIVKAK
# Avaren (Actinomycete K97), sequence (chain, as listed by the source): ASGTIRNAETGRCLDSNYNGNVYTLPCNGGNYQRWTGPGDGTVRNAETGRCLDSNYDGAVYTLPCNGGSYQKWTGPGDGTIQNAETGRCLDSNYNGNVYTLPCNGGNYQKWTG
# PILRb (Mus musculus), Q2YSF2, sequence (Q2YSF2 entry or part of it): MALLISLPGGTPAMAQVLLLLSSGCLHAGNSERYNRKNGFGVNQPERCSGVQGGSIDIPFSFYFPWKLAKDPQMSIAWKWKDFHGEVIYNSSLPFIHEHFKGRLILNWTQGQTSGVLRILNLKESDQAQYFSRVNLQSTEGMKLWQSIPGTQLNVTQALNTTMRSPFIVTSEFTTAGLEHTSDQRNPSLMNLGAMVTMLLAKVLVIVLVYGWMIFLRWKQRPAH
# 6RG (Lolium perenne), sequence (chain, as listed by the source): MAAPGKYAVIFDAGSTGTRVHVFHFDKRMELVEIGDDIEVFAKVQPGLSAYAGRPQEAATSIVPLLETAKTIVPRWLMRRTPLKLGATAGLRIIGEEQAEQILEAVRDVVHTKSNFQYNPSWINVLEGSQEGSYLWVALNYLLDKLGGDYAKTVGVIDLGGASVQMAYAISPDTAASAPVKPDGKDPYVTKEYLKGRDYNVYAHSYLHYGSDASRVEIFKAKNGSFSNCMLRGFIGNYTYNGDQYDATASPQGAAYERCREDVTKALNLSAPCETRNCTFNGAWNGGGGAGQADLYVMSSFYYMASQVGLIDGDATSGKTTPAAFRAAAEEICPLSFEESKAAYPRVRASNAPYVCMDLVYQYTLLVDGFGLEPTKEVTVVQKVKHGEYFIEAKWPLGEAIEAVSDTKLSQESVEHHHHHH
# C3b (Homo sapiens), P01024, sequence (P01024 23-667): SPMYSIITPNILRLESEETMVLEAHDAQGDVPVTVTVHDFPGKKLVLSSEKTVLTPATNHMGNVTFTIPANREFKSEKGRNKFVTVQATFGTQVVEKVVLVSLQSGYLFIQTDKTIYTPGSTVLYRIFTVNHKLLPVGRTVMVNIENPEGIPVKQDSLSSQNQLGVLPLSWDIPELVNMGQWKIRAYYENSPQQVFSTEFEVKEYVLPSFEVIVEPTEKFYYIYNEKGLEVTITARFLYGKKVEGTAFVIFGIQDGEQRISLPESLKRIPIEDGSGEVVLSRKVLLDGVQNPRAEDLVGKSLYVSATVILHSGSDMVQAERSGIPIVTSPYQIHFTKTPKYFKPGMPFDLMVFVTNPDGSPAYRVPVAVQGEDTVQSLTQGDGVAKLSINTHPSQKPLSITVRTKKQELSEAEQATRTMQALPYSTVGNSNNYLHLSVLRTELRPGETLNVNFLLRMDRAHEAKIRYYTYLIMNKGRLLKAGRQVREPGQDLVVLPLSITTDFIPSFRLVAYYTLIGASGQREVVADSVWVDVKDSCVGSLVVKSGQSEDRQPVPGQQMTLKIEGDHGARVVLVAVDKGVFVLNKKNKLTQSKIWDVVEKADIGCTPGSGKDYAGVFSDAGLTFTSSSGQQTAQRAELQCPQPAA
# CHT (Homo sapiens), sequence (chain, as listed by the source): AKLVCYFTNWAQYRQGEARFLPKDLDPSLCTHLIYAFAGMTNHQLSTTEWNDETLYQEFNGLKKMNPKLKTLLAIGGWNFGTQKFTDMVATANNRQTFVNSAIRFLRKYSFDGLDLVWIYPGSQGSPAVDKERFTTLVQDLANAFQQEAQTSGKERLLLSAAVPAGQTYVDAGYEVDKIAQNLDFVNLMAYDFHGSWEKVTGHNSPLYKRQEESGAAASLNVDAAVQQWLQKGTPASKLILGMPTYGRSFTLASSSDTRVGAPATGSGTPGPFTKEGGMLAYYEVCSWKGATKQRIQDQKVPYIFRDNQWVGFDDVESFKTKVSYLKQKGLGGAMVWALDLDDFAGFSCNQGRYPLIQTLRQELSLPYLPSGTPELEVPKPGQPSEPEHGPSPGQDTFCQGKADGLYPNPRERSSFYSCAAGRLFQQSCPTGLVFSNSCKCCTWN
# Regenerating Gene IV (Homo sapiens), Q9BYZ8, sequence (Q9BYZ8 whole entry, looked up): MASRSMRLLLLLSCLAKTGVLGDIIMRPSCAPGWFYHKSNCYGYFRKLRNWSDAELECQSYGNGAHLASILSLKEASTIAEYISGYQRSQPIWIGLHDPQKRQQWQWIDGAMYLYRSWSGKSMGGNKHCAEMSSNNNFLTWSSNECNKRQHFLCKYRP
substance,measurement,setting,value
Avaren (Actinomycete K97),glycan array binding signal (z-score),[1],-0.138
same,glycan array binding signal (z-score),[2],-0.128
"PILRa (Mus musculus), Q2YSF3",glycan array binding signal (z-score),[3],0.037
same,glycan array binding signal (z-score),[4],0.134
same,glycan array binding signal (z-score),Fuc(a1-2)Gal(b1-3)GalNAc,-0.151
same,glycan array binding signal (z-score),[5],-0.127
same,glycan array binding signal (z-score),[2],-0.176
"Siglec-8 (Homo sapiens), Q9NYZ4",glycan array binding signal (z-score),[3]; mutation: R125K,0.206
same,glycan array binding signal (z-score),[6],-0.14
same,glycan array binding signal (z-score),Fuc(a1-2)Gal(b1-3)GalNAc; mutation: R125K,-0.339
same,glycan array binding signal (z-score),[7],0.028
same,glycan array binding signal (z-score),[8],1.44
same,glycan array binding signal (z-score),[9],2.42
6RG (Lolium perenne),glycan array binding signal (z-score),[10],7.3
same,glycan array binding signal (z-score),[5],6.52
"C3b (Homo sapiens), P01024",glycan array binding signal (z-score),[11],0.329
CHT (Homo sapiens),glycan array binding signal (z-score),"Fuc(a1-2)Gal(b1-3)GalNAc; mutation: D138V, E140I",0.451
"CHI3L1 (Homo sapiens), P36222",glycan array binding signal (z-score),[7],-0.032
same,glycan array binding signal (z-score),[12],0.653
same,glycan array binding signal (z-score),[13],5.09
MpAFP RI GFP (Marinomonas primoryensis),glycan array binding signal (z-score),[14],-0.127
same,glycan array binding signal (z-score),[15],-0.303
same,glycan array binding signal (z-score),[13],-0.05
same,glycan array binding signal (z-score),[16],-0.295
"PILRb (Mus musculus), Q2YSF2",glycan array binding signal (z-score),Fuc(a1-2)Gal(b1-3)GlcNAc,-0.281
same,glycan array binding signal (z-score),[17],2.44
"Regenerating Gene IV (Homo sapiens), Q9BYZ8",glycan array binding signal (z-score),Fuc(a1-2)Gal(b1-4)Glc6S,2.53
